# Of roughly 8,800 targets only a part is listed; those with a hit were picked by preference. About 0.5% of all pairs of compound and target were hits. A number with no mark means an inactive call.
# Compound: CS(=O)(=O)CCNCc1ccc(-c2ccc3ncnc(Nc4ccc(OCc5cccc(F)c5)c(Cl)c4)c3c2)o1 [lapatinib]
# Assay: log2 fold change, soluble protein after heating vs DMSO (PISA); higher = thermal stabilisation; K562 lysate, 10 uM; active = over 0.2 and 3.5 SD of the protein, either way, in both replicates (recomputed)
# How it was run: (§1)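 Thermal stability, expressed as log-two fold change relative to solvent controls, is given from duplicates. Crude K562 extract in PBS pH 7.4 with 1 mM MgCl2, at 1 mg/mL protein, was treated with 10 μM compound for 30 min and heated in aliquots for 3 min across 48°C-58°C. After pooling, adjustment to 0.5% NP-40 at 4°C and centrifugation at 21,000xg for 90 min, supernatant protein was measured by TMTpro 16plex LC-MS/MS with channel sums equalised.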
# UniProt Q9ULG6, sequence (Q9ULG6 whole entry, looked up): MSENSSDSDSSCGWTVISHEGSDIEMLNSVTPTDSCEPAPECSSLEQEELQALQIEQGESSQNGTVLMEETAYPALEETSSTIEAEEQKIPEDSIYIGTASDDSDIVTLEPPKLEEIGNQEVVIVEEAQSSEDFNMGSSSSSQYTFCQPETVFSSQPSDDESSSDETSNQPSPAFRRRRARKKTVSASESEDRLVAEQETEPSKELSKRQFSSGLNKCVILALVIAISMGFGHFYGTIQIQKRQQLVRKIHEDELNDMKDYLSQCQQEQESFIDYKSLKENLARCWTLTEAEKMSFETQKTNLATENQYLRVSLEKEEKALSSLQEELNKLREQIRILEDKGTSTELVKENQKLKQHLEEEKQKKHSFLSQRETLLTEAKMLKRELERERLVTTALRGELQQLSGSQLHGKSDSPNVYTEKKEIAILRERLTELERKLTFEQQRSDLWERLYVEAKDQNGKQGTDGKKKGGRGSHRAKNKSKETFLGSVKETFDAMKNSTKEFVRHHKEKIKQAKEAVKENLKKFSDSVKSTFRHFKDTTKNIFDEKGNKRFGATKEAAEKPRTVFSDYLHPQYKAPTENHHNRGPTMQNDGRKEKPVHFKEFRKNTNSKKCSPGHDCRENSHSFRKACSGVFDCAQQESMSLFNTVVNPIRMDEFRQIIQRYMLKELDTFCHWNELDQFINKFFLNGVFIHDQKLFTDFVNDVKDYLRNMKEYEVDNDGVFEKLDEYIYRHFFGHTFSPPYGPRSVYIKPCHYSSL
# UniProt Q9UEE9, sequence (Q9UEE9 whole entry, looked up): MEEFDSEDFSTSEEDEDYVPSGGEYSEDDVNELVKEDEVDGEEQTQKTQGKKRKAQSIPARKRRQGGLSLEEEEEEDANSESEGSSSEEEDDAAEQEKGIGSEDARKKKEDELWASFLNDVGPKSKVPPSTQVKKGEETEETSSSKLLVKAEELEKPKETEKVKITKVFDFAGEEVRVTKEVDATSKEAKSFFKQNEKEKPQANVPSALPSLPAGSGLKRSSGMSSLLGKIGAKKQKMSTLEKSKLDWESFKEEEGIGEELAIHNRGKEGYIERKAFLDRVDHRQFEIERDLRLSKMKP
# UniProt Q9HD20, sequence (Q9HD20 whole entry, looked up): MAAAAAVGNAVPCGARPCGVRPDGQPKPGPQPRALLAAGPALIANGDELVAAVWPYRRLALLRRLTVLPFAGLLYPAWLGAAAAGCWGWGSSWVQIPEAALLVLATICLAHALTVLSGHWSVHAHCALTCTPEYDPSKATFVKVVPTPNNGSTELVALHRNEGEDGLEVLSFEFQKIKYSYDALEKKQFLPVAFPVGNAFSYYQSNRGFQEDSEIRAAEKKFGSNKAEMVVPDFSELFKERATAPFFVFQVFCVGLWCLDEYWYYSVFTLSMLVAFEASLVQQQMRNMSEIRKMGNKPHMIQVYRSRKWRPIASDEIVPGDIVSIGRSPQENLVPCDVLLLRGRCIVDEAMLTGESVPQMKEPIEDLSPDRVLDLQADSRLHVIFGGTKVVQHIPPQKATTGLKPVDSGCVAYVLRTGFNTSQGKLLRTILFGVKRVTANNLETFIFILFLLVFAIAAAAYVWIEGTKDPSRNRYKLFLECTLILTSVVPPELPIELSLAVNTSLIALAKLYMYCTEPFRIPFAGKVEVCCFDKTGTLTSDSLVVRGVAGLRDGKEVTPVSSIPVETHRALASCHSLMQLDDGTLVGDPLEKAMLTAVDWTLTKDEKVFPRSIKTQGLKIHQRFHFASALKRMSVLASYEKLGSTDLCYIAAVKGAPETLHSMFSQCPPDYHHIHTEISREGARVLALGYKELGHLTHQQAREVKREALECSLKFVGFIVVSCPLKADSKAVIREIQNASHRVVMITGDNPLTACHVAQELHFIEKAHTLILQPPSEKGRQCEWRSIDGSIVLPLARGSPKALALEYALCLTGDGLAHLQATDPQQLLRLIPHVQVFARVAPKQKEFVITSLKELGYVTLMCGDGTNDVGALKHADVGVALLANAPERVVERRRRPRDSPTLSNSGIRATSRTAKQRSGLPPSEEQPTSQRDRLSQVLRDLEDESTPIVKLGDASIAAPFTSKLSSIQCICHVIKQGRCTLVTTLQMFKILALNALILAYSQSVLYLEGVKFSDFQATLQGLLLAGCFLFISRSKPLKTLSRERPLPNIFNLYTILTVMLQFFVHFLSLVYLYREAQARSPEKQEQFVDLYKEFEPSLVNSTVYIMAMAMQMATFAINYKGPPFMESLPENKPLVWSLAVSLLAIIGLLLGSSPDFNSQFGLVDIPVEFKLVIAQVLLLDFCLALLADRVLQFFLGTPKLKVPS
# UniProt Q15059, sequence (Q15059 whole entry, looked up): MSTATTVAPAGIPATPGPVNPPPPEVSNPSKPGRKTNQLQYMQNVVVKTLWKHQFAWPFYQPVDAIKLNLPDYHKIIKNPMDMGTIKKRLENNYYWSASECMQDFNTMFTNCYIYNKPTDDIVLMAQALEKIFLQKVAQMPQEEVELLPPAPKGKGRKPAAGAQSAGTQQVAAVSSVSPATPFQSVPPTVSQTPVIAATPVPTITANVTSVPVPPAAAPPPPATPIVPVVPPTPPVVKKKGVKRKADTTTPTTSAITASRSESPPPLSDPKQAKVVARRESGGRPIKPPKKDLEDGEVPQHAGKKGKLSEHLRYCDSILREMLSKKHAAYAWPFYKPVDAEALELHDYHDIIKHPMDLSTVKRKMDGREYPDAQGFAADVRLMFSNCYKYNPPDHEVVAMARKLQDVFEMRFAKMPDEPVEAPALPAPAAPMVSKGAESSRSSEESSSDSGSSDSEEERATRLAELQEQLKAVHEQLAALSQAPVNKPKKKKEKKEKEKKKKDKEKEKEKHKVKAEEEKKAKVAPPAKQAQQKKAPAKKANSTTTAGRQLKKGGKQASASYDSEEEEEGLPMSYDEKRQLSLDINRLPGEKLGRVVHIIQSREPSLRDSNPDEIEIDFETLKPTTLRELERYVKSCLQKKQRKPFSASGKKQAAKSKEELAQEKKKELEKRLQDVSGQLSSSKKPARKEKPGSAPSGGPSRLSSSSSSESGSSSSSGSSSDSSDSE
# UniProt Q8IWY9, sequence (Q8IWY9 whole entry, looked up): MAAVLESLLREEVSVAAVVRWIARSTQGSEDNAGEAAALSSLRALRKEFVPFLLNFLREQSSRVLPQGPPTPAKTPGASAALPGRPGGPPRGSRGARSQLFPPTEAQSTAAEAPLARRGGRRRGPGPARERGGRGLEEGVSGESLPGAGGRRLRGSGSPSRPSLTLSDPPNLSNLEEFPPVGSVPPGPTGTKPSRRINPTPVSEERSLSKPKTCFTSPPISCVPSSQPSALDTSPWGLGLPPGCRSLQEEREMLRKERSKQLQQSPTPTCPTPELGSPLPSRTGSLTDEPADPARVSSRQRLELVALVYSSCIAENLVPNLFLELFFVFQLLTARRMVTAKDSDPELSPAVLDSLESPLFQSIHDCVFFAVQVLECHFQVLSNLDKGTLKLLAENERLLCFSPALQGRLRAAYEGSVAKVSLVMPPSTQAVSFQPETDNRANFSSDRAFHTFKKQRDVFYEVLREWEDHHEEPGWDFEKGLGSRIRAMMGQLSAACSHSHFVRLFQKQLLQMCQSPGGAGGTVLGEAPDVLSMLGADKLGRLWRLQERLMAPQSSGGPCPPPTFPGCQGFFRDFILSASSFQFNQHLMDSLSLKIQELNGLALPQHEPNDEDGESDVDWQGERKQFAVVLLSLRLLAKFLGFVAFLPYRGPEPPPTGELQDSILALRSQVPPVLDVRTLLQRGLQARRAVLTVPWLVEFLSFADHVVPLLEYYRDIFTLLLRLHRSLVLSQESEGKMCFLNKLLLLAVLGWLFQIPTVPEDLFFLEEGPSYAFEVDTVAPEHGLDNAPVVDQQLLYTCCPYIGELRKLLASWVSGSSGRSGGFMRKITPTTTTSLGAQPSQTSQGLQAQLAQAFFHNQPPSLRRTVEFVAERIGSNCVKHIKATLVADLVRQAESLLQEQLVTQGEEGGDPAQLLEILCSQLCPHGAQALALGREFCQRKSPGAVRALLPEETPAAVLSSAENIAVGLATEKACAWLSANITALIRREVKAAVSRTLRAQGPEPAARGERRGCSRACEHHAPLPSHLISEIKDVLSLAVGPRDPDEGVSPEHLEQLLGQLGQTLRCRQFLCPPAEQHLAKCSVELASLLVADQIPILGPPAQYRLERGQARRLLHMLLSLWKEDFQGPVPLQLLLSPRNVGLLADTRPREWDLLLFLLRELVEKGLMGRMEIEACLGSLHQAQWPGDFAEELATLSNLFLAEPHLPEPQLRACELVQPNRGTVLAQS
# UniProt Q8WUX2, sequence (Q8WUX2 whole entry, looked up): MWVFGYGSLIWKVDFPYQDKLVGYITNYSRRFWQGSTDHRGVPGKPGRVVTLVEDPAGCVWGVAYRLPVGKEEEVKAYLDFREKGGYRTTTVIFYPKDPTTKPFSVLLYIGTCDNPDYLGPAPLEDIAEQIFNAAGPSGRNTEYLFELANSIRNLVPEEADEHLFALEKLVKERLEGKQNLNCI
# UniProt Q8NBU5, sequence (Q8NBU5 whole entry, looked up): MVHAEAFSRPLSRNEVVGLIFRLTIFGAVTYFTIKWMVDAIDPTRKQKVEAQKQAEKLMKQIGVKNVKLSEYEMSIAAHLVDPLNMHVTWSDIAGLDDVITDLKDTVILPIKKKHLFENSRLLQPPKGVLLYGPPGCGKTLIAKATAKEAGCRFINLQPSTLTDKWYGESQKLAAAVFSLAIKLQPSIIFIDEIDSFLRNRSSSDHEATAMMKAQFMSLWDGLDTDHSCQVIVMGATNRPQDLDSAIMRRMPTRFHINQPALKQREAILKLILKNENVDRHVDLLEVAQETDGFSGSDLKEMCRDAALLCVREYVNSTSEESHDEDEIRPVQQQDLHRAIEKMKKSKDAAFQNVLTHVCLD
# UniProt Q9UL45, sequence (Q9UL45 whole entry, looked up): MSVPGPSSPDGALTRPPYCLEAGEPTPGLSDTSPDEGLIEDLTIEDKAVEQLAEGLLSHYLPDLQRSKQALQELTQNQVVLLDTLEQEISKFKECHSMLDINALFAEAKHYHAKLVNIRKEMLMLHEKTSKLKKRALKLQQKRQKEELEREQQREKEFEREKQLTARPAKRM
# UniProt Q8TCD1, sequence (Q8TCD1 whole entry, looked up): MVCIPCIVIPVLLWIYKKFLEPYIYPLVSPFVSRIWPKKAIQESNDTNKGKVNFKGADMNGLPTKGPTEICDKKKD
row,Target,log2 fold change
1,BLOC1S6 (UniProt Q9UL45),-0.018
2,BAG4 (UniProt O95429),0.013
3,CCNC (UniProt P24863),-0.108
4,CALM2 (UniProt P0DP24),-0.038
5,CEP76 (UniProt Q8TAP6),-0.031
6,CDS2 (UniProt O95674),0.02
7,CCAR2 (UniProt Q8N163),0.002
8,CDKN2AIP (UniProt Q9NXV6),-0.015
9,BRD3 (UniProt Q15059),0.014
10,CEP120 (UniProt Q8N960),-0.076
11,C18orf25 (UniProt Q96B23),0.017
12,CDAN1 (UniProt Q8IWY9),0.009
13,ATAD1 (UniProt Q8NBU5),-0.158
14,CCT6A (UniProt P40227),-0.01
15,C5orf51 (UniProt A6NDU8),0.018
16,CHCHD4 isoform 2 (UniProt Q8N4Q1),0.045
17,CCPG1 isoform 5 (UniProt Q9ULG6),0.114
18,CD63 (UniProt P08962),0.006
19,CES2 isoform 4 (UniProt O00748),0.027
20,CFDP1 (UniProt Q9UEE9),-0.018

row,Target,log2 fold change
1,AURKAIP1 (UniProt Q9NWT8),-0.001
2,CCDC186 (UniProt Q7Z3E2),-0.056
3,ATP13A1 (UniProt Q9HD20),-0.115
4,ATXN2 (UniProt Q99700),0.006
5,CHCHD2 (UniProt Q9Y6H1),0.035
6,CDC40 (UniProt O60508),-0.028
7,CCNK isoform 4 (UniProt O75909),0.001
8,C18orf32 (UniProt Q8TCD1),-0.012
9,CHAF1A (UniProt Q13111),0.014
10,CAMK2G isoform 8 (UniProt Q13555),-0.013
11,CBX1 (UniProt P83916),0.052
12,ATP5PF isoform 2 (UniProt P18859),0.04
13,CCNB1 (UniProt P14635),-0.029
14,BCL2L12 (UniProt Q9HB09),0.164
15,ATP11A (UniProt P98196),-0.118
16,CAMK1 (UniProt Q14012),-0.037
17,CAMLG (UniProt P49069),0.009
18,CHAC2 (UniProt Q8WUX2),0.038
19,CANX isoform 2 (UniProt P27824),0.018
20,BRD2 isoform 2 (UniProt P25440),0.014

# Compound: CS(=O)(=O)N1CCN(Cc2cc3nc(-c4cccc5[nH]ncc45)nc(N4CCOCC4)c3s2)CC1 [pictilisib]
# Assay: as above
# How it was run: as §1
row,Target,log2 fold change
1,BLOC1S6 (UniProt Q9UL45),-0.037
2,BAG4 (UniProt O95429),-0.174
3,CCNC (UniProt P24863),0.036
4,CALM2 (UniProt P0DP24),-0.128
5,CEP76 (UniProt Q8TAP6),-0.073
6,CDS2 (UniProt O95674),-0.007
7,CCAR2 (UniProt Q8N163),-0.061
8,CDKN2AIP (UniProt Q9NXV6),-0.036
9,BRD3 (UniProt Q15059),0.004
10,CEP120 (UniProt Q8N960),-0.007
11,C18orf25 (UniProt Q96B23),-0.003
12,CDAN1 (UniProt Q8IWY9),-0.05
13,ATAD1 (UniProt Q8NBU5),0.012
14,CCT6A (UniProt P40227),0.008
15,C5orf51 (UniProt A6NDU8),-0.003
16,CHCHD4 isoform 2 (UniProt Q8N4Q1),0.092
17,CCPG1 isoform 5 (UniProt Q9ULG6),-0.038
18,CD63 (UniProt P08962),-0.256
19,CES2 isoform 4 (UniProt O00748),0.32
20,CFDP1 (UniProt Q9UEE9),0.008

row,Target,log2 fold change
1,AURKAIP1 (UniProt Q9NWT8),0.051
2,CCDC186 (UniProt Q7Z3E2),-0.004
3,ATP13A1 (UniProt Q9HD20),-0.011
4,ATXN2 (UniProt Q99700),-0.042
5,CHCHD2 (UniProt Q9Y6H1),0
6,CDC40 (UniProt O60508),0.039
7,CCNK isoform 4 (UniProt O75909),0.013
8,C18orf32 (UniProt Q8TCD1),0.041
9,CHAF1A (UniProt Q13111),0.063
10,CAMK2G isoform 8 (UniProt Q13555),-0.008
11,CBX1 (UniProt P83916),-0.006
12,ATP5PF isoform 2 (UniProt P18859),-0.088
13,CCNB1 (UniProt P14635),-0.01
14,BCL2L12 (UniProt Q9HB09),-0.184
15,ATP11A (UniProt P98196),-0.087
16,CAMK1 (UniProt Q14012),-0.058
17,CAMLG (UniProt P49069),-0.039
18,CHAC2 (UniProt Q8WUX2),-0.011
19,CANX isoform 2 (UniProt P27824),0.037
20,BRD2 isoform 2 (UniProt P25440),0.012

# Reference: the supplement of paper PMC10849652
